Data taken from the supplement of paper PMC7156485.
± gives the standard deviation of the averaged measurements.

Columns and labels:
Details in all cases: concentration: 10 µM; 24 h
HCC1569 [1] = assay: cell number relative to DMSO (% of DMSO); higher = more cells (less growth inhibition / toxicity)
Summary of the method: (§1)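 In 384-well plates holding 800 HCC1569 or TDF cells per well in RPMI with 10% FBS, compounds were tested at 10 µM for 24 h at 37 °C in triplicate. Fixation used 3.7% formaldehyde. Staining used a rabbit anti-H1.0 antibody with an AlexaFluor 647 secondary, plus DAPI. Each value, H1.0 nuclear intensity or cell number, is a median of replicates shown as percent of the plate control, and HCC1569 values were smoothed for positional effects.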

TDF [2] = assay: as above
Summary of the method: as §1

TDF [3] = assay: H1.0 immunofluorescence intensity relative to DMSO (% of DMSO); higher = stronger H1.0 induction, active = 120 or more
Summary of the method: as §1

HCC1569 [4] = assay: H1.0 immunofluorescence intensity relative to DMSO (% of DMSO); higher = stronger H1.0 induction, active = 140 or more
Summary of the method: as §1
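For H1.0 immunofluorescence intensity relative to DMSO in this document: TDF is a line of transformed human dermal fibroblasts of mesenchymal origin.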
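For cell number relative to DMSO in this document: TDF denotes transformed human dermal fibroblasts of mesenchymal origin.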

| Compound | cell number (HCC1569 [1]) | cell number (TDF [2]) | H1.0 immunofluorescence intensity (TDF [3]) | H1.0 immunofluorescence intensity (HCC1569 [4]) |
| --- | --- | --- | --- | --- |
| COc1ccc2c(c1)c(CC(=O)N1CCOCC1)c(C)n2C(=O)c1ccc(Cl)cc1 | 102 | 104 | 94.6 (inactive) | 104 (inactive) |
| O=c1c2ccccc2nc2n1CCc1c-2[nH]c2ccccc12 [Rutaecarpine] | 102 ± 6.6 | 103.4 ± 0.87 | 94.9 (inactive) | 102 (inactive) |
| CC(C)(ON=C(C(=O)NC1C(=O)N2C(C(=O)[O-])=C(C[n+]3ccccc3)CSC12)c1csc(N)n1)C(=O)O (configuration not stated) [Ceftazidime] | 103 | 103 | 90.2 (inactive) | 108 (inactive) |
